Screening data deposited in PubChem by National Center for Advancing Translational Sciences (NCATS).
IL2 activator: IL-2 activation. IL-2 activation reporter assay, cell-based qHTS; stimulated with anti-CD3/CD4/CD28 beads; in transgenic mouse T cells. activation, % (series mostly up to about 46 µM). actives 0.065% (n = 360,000). AID 652025; in the data active means activation above about 50%; inconclusive means mostly about 30% to 49%; further: 0% is about no effect
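Unstimulated transgenic mouse T cells; 60-min compound exposure; bead-based TCR/CD4/CD28 stimulation; 18 h culture, 37 degrees C; dual fluorescence (EGFP, DsRed) plate cytometry.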
PKM2 activator: increases activity of human pyruvate kinase M2; purified PKM2, Kinase-Glo ATP luminescence, activation; response scale: 0% is enzyme alone, no compound; actives 0.34% (n = 260,000); Potency, µM (series often up to 57.5 µM), for inactives: at the top dose activation, hits mostly activators; P14618; further: potency means the concentration at half of the fitted maximal effect; on the % scale 0 is the no-effect control and ±100 the full control effect; nearly all actives have a fitted effect of over 55% in size
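hPK-M2, >95% pure; 0.1 mM ADP / 0.5 mM PEP final; imidazole pH7.2 buffer w/ 7 mM MgCl2, 50 mM KCl; 1 h RT; Kinase-Glo lum. Intermediate enzyme activity for dual inhibitor/activator qHTS.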
ASM inhibitor: inhibitors of human secretory acid sphingomyelinase; P17405; placental ASM, HMU-PC fluorogenic substrate, 60 min; Potency, µM (highest dose often 57.5 µM), for inactives: at the highest dose activity change, negative = inhibition, actives largely listed as inhibitors; actives 0.006% (n = 340,000); AID 504937; further: potency means the concentration at half of the fitted maximal effect
Target sequence (P17405 47-631 limits assumed): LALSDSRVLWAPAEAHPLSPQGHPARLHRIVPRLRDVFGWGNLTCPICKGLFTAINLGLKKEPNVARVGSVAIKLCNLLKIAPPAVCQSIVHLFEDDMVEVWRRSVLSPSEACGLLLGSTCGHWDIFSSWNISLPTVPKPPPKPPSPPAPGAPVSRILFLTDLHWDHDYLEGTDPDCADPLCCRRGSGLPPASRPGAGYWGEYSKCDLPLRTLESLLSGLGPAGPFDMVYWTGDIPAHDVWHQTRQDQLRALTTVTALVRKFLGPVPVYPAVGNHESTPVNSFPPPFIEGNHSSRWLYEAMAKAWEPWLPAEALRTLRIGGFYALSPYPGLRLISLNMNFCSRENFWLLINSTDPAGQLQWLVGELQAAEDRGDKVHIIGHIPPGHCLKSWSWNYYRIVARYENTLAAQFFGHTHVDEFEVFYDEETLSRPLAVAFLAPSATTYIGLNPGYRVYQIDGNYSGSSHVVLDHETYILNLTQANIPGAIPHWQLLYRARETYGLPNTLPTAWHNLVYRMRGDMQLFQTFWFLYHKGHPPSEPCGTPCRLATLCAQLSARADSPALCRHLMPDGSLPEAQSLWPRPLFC
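Fluorescence read-out (Ex 386 nm, Em 447 nm) after stopping the reaction at pH 10. Enzyme: ASM from human placenta; substrate HMU-PC0, 9 uM final; 60 min, 37 °C. Compound preincubation 10 min, ambient temperature.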
HeLa viability: HeLa cytotoxicity, CellTiter-Glo readout; shares compounds with PKM2 activator; HeLa viability, CellTiter-Glo ATP luminescence, 24 h; activity change, negative = cytotoxicity, % at 57.5 µM; 230 tested, under 10 active; AID 1898; further: % of control where 0% means no effect
Numbers without * were called inactive. Only some compounds are listed: those with a hit (about 0.33% of all), similar ones and a draw of the others. Unless noted, the call rests on the fitted dose curve; in most records, active means well fitted curve in the direction sought with a large enough effect; inconclusive means small, poorly fitted or top-dose-only effect, or another doubt; inactive means no such curve, though single readings can be large; an effect the other way counts as inactive or inconclusive.

Results for Cc1ccc(CN(C(=O)c2ccco2)C2CCS(=O)(=O)C2)cc1 (centres undefined) ?
IL2 activator: -1; PKM2 activator: -6%; ASM inhibitor: -1%

Results for O=C(c1ccc2c(c1)OCCO2)N1CCN(S(=O)(=O)c2c(F)cccc2F)CC1 ?
IL2 activator: 1; ASM inhibitor: 2%; HeLa viability: inconclusive

How did CCOC(=O)c1cc2c(ccn2C)n1CC(=O)N1CCN(c2ccc(F)cc2)CC1 do in these assays?
IL2 activator: 0; PKM2 activator: 4%; ASM inhibitor: -4%

How did CCN1CCN(S(=O)(=O)c2ccc3c(c2)OCCO3)CC1 do in these assays?
IL2 activator: 0; PKM2 activator: 14%; ASM inhibitor: 2%

How did CN(C)C(=S)N=c1ssc(=S)n1Cc1ccccc1 do in these assays?
IL2 activator: -1; ASM inhibitor: -7%

What do the screens show for `CCCCN1CC[C@H]2C=CC[C@@H](C(=O)Nc3ccc(Cl)cc3Cl)[C@H]2C1=O`?
IL2 activator: 0; ASM inhibitor: 1%

What do the screens show for `CCCCN1CCc2c([nH]c3ccc(C)cc23)C1=O`?
IL2 activator: 2; PKM2 activator: -2%; ASM inhibitor: -3%

What do the screens show for `COc1ccc(-c2cn3cc([N+](=O)[O-])ccc3n2)cc1OC`?
IL2 activator: -3; ASM inhibitor: -7%

What do the screens show for `COc1ccc(NC(=O)CSC2=C(C#N)C(c3ccco3)C3=C(CCCC3=O)N2)c(OC)c1` (centres undefined)?
IL2 activator: -2; PKM2 activator: 18%; ASM inhibitor: 13%

What do the screens show for `O[C@H]1C[C@H](c2ccccc2)N(CC2CCCCC2)C[C@@H]1n1cc(-c2ccc(F)cc2)nn1`?
IL2 activator: -5

How did O=S(=O)(c1ccc2c(c1)OCCO2)N1CCN(S(=O)(=O)c2c(F)cccc2F)CC1 do in these assays?
HeLa viability: inconclusive

What do the screens show for `O=S(=O)(c1ccc2c(c1)OCO2)N1CCN(S(=O)(=O)c2c(F)cccc2F)CC1`?
HeLa viability: inconclusive

How did C/C(=N\NC(=O)c1ccccc1F)c1cccc(NC(=O)c2ccc(C)cc2)c1 do in these assays?
IL2 activator: -4; PKM2 activator: 0%; ASM inhibitor: -6%

How did Nc1nc2ccc(S(=O)(=O)c3ccc4nc(N)sc4c3)cc2s1 do in these assays?
IL2 activator: 0; PKM2 activator: 14µM*; ASM inhibitor: -1%; HeLa viability: 0

Results for c1ccc(NC2=Nc3cccc4cccc2c34)cc1 ?
IL2 activator: 0; PKM2 activator: 4%; ASM inhibitor: -7%

What do the screens show for `Nc1c(S(=O)(=O)c2ccccc2)c2nc3ccccc3nc2n1C1CC1`?
IL2 activator: -1; PKM2 activator: 7%; ASM inhibitor: inactive

How did Cc1nc2ccc(NS(=O)(=O)c3c(F)cccc3F)cc2s1 do in these assays?
IL2 activator: 0; ASM inhibitor: 1%

What do the screens show for `CCCc1cc(F)c(S(=O)(=O)N2CCN(S(=O)(=O)c3ccc4c(c3)OCCO4)CC2)cc1F`?
HeLa viability: -1

How did Cc1cccc(S(=O)(=O)N2CCN(Cc3ccc4c(c3)OCO4)CC2)c1 do in these assays?
IL2 activator: 0; PKM2 activator: 3%; ASM inhibitor: 3%

What do the screens show for `Cc1cc(C)nc(SCC(=O)c2c(N)n(C)c(=O)n(C)c2=O)n1`?
IL2 activator: 2; PKM2 activator: 4%; ASM inhibitor: 1%

What do the screens show for `COc1cccc(S(=O)(=O)N2CCN(S(=O)(=O)c3ccc4c(c3)OCCO4)CC2)c1`?
HeLa viability: 2

How did CC(=O)c1cc(-c2ccc(F)cc2)n(CCC(=O)Nc2cc(C)[nH]n2)c1C do in these assays?
IL2 activator: 2; PKM2 activator: -1%; ASM inhibitor: 4%

What do the screens show for `O=C1CCc2cc(S(=O)(=O)N3CCN(c4ccccc4F)CC3)ccc2N1`?
IL2 activator: 2; PKM2 activator: 4%; ASM inhibitor: -1%

What do the screens show for `O=C(O)Cc1c[nH]c2ccc(O)cc12`?
IL2 activator: 0; ASM inhibitor: -1%

How did O=S(=O)(Nc1ccc(NS(=O)(=O)c2ccccc2)c(Cl)c1)c1ccccc1 do in these assays?
IL2 activator: 0; ASM inhibitor: -10%
